From PubChem BioAssay AID602376 (Johns Hopkins Ion Channel Center, 2012)
Measured potencies and affinities stand elsewhere. Records with an inconclusive call do not appear.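 Rule for the calls: active = raises choline transporter activity at one or more tested doses and gives a fitted dose-response curve; inconclusive = no clear call, values can overlap the other calls; inactive = no choline transporter activation at any dose, or no curve.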

What follows are compounds tested against High affinity choline transporter 1 (Homo sapiens) (UniProt Q9GZV3) (assay: human choline transporter potentiators, potency – cell-based, 10-point CRC, membrane potential dye, dose response (AID 602376)). Settings: HEK293-CHT, choline-induced membrane potential dye, cells express CHT LV-AA mutant; series mostly up to 67 µM; percent activation: at the top concentration.
High affinity choline transporter 1 (Homo sapiens), sequence (Q9GZV3 whole entry, looked up): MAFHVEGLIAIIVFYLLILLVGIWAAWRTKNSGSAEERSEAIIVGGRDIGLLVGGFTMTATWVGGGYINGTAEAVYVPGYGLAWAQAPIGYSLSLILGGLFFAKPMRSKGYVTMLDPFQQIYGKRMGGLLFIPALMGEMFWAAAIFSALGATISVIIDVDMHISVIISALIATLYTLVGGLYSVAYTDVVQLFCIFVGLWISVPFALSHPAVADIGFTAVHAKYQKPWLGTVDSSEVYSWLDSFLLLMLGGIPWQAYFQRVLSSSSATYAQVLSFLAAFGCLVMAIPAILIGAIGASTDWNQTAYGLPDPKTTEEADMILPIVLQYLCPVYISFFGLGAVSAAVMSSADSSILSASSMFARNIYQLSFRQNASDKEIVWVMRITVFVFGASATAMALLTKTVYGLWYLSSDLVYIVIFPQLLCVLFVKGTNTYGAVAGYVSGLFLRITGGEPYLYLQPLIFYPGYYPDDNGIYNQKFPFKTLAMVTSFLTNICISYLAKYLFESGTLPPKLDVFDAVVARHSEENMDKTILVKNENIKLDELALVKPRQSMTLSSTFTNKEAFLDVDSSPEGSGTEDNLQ

Percent activation, inactive:
O=C(NCC(c1ccco1)N1CCCC1)c1ccccc1Sc1ccc(C(F)(F)F)cc1[N+](=O)[O-] (stereo not given) 51.3%
CC(C)(C)n1nnnc1C(c1cccnc1)N1CCN(c2cccc(C(F)(F)F)c2)CC1 (stereo not given) 52.4%
Nc1sc(-c2ccccc2)n[n+]1Cc1cccc2cccnc12 135%
O=C(COc1ccccc1)NCC(c1ccco1)N1CCN(c2ccc(F)cc2)CC1 (stereo not given) 65.2%
Cc1ccccc1SCC(=O)Nc1cc(C(F)(F)F)ccc1N1CCOCC1 68.4%
CCOc1cc(-c2sc(Nc3cc(C)ccc3OC)n[n+]2-c2ccccc2)ccc1OC 77.7%
CCOC(=O)c1c(CSc2ccsc2)n(C)c2cc(Br)c(O)c(CN(C)C)c12 93.4%
O=C1CCN(Cc2ccccc2)CCN1[C@H](COc1ccccc1)Cc1ccccc1 68.6%
CCc1cc2c(N3CCN(c4ccccc4)CC3)ncnc2s1 61.9%
C=C1CCN(Cc2ccccc2)S(=O)(=O)c2ccccc21 80%
O=c1c2ccccc2nc2n1C(CSCc1ccc(Cl)cc1)CS2 (stereo not given) 92.1%
CCCCC(c1nnnn1C1CCCC1)N1CCN(C2CCCC2)CC1 (stereo not given) 51.1%
Cc1ccccc1OCc1n(CC(=O)OC2CC(C)CCC2C(C)C)c2ccccc2[n+]1C (stereo not given) 202%
CCCCn1c(N)c(N(CCOC)C(=O)c2ccc(COc3ccccc3)o2)c(=O)[nH]c1=O 56.5%
CCc1ccc(C(O)(CNCc2ccccc2)c2ccccc2)cc1 (stereo not given) 153%
COc1ccc(C(N)c2nccc3cc(OC)c(OC)cc23)cc1OC (stereo not given) 48.1%
CN1CCN(Cc2nc3ccccc3c(=O)n2Cc2nc(-c3ccccc3F)cs2)CC1 37.2%
COC(=O)C1=C(C)N(Cc2ccccc2)C(=NCc2ccc(OC)cc2)N[C@H]1c1cccc(F)c1 86%
Clc1ccc(CN2C3=NCCN3c3ccccc32)cc1Cl 76.6%
CC(C)C1Oc2ccccc2N(CC(=O)NC2CCCCC2)C1=O (stereo not given) 54.6%
CCOc1ccc(S(=O)(=O)NCc2ccco2)c2ccccc12 69.7%
CC1Cc2cc(S(=O)(=O)N3CCN(c4ccccc4F)CC3)ccc2N1C(=O)C1CC1 (stereo not given) 72.5%
O=C1CCC(C(=O)N(Cc2cccs2)C2(C(=O)NC3CCCCC3)CCCCC2)N1 (stereo not given) 73.7%
COc1cccc(C(c2nnnn2CCc2ccccc2)N2CCN(c3ccccc3)CC2)c1OC (stereo not given) 66.3%
COC(=O)CNC(c1ccccc1)c1cc(C)ccc1NC(=O)c1cccc(Cl)c1 (stereo not given) 71%
CCC(=O)N1CCN(c2ccccc2NC(=O)c2ccc([N+](=O)[O-])o2)CC1 72%
CCOC(=O)c1sc2nc(SCC#N)n(CCCN3CCCC3=O)c(=O)c2c1C 0.97%
CCOC(=O)c1c(C)nc2ccccc2c1-c1ccccc1 66.6%
COc1ccc(-c2c(-c3cc(OC)c(OC)c(OC)c3)noc2C)cn1 94.6%
CC(C)CN(C(=O)CSc1nnc(-c2cccs2)n1N)c1c(N)n(Cc2ccccc2)c(=O)[nH]c1=O 69.9%
CCOC(=O)c1c[nH]c2nc(C)ccc2c1=O 14.8%
COc1ccc(Br)cc1CN(C)C(=O)c1ccccc1OCc1c(C)noc1C 92.1%
CCc1cccc(C)c1NC(=O)CN(C)Cc1ccc(Br)cc1 58.6%
COc1ccc(-c2cc(C(=O)NNC(=O)c3csc(N4CCOCC4)n3)c3ccccc3n2)cc1OC 37.9%
O=C(COC(=O)c1c2c(nc3ccccc13)CCCCC2)NCc1ccc2c(c1)OCO2 66.1%
Cc1nnc(N2CCC(C(=O)N3CCCCC3)CC2)c2nn(-c3ccc(Cl)cc3)c(C)c12 24.8%
COc1ccccc1C1CC(c2ccc(Cl)cc2)Nc2ncnn21 (stereo not given) 65.7%
Cc1cccc(Oc2nc(CN3CCOCC3)nc3sc4c(c23)CCCC4)c1 72.8%
COc1ccccc1N(C(=O)c1ccco1)C(C(=O)NC1CCCC1)c1cccs1 (stereo not given) 49.6%
N=c1c2c(n(Cc3ccc(Cl)c(Cl)c3)c3c1CCC3)CCCC2 70.6%
